From the supplement of paper PMC10849652
The full data set covers some 8,800 targets. This sample favours those with a hit. About 0.5% of all pairs of compound and target were hits.

Columns and labels:
Test in all cases: log2 fold change, soluble protein after heating vs DMSO (PISA); higher = thermal stabilisation; K562 lysate, 10 uM; active = over 0.2 and 3.5 SD of the protein, either way, in both replicates (recomputed)
[1] = compound: C1=CC=C(C=C1)[C@H](COC2=CC3=C(C=C2)NC(=O)N3)NC(=O)C4=CC=CN(C4=O)CC5=CC(=C(C=C5)F)F
Procedure, shortened: (§1)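 Soluble protein was defined as the supernatant remaining after 21,000xg for 90 min, following pooling of heated aliquots and adjustment to 0.5% NP-40 at 4°C. Before that, crude K562 extract at 1 mg/mL protein in PBS pH 7.4 with 1 mM MgCl2 was treated with 10 μM compound for 30 min and heated for 3 min across 48°C-58°C. Quantification used TMTpro 16plex LC-MS/MS with channel sums equalised, and values are log-two fold changes in thermal stability relative to solvent controls from duplicates.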

[2] = compound: CC1=C(SC2=C1C(=N[C@H](C3=NN=C(N32)C)CC(=O)N)C4=CC=C(C=C4)Cl)C
Procedure, shortened: as §1

[3] = compound: CC1=C2C(=CC=C1)N=C(N(C2=O)C3=CC=CC=C3C)CN4C=NC5=C(N=CN=C54)N
Procedure, shortened: as §1

[4] = compound: Cc1sc2c(c1C)C(c1ccc(Cl)cc1)=N[C@@H](CC(=O)OC(C)(C)C)c1nnc(C)n1-2
Procedure, shortened: as §1

[5] = compound: c1ccc([C@@H]2C[C@H]2NC2CCNCC2)cc1
Procedure, shortened: as §1

Measured: log2 fold change

EDC3 (UniProt Q96F86)
UniProt Q96F86, sequence (Q96F86 whole entry, looked up): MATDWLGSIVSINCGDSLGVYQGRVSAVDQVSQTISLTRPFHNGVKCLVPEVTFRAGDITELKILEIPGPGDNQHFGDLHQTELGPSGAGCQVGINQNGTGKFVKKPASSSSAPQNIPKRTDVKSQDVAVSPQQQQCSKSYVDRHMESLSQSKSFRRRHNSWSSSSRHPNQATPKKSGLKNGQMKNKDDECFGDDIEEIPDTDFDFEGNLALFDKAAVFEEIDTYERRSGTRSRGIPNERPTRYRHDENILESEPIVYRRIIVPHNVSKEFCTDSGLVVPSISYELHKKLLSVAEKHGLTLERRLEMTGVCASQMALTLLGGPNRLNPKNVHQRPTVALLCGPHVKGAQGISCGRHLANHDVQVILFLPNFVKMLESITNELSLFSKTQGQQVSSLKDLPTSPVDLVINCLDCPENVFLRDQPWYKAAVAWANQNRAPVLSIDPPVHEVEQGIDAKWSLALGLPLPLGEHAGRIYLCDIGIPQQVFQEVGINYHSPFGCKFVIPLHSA
inactive: [1] 0.036 | [2] 0 | [3] 0.028 | [4] 0.031 | [5] 0.008

FNTB (UniProt P49356)
inactive: [1] 0.023 | [2] 0.135 | [3] 0.015 | [4] -0.008 | [5] 0.038

EP400 isoform 5 (UniProt Q96L91)
inactive: [1] -0.008 | [2] 0.024 | [3] -0.014 | [4] 0.06 | [5] 0.016

ECI2 (UniProt O75521)
UniProt O75521, sequence (O75521 whole entry, looked up): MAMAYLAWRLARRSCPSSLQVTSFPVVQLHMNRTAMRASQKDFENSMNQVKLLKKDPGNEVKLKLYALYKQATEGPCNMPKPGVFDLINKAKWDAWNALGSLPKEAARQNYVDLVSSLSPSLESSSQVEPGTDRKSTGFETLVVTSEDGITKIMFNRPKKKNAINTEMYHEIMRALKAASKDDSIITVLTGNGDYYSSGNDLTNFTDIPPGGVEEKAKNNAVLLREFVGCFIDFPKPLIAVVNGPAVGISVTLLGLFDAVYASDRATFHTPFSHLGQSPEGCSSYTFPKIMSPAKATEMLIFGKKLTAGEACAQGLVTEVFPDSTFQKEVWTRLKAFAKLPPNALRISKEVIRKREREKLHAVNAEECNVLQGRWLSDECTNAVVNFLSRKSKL
inactive: [1] 0.019 | [2] -0.005 | [3] 0.014 | [4] -0.009 | [5] -0.045

FECH isoform 2 (UniProt P22830)
inactive: [1] 0.06 | [2] -0.101 | [3] -0.126 | [4] -0.229 | [5] -0.092

EXOC4 (UniProt Q96A65)
inactive: [1] -0.001 | [2] 0.009 | [3] 0.016 | [4] 0.063 | [5] 0.054

DTL (UniProt Q9NZJ0)
inactive: [1] 0.033 | [2] 0.038 | [3] 0.089 | [4] -0.032 | [5] -0.01

FLAD1 (UniProt Q8NFF5)
UniProt Q8NFF5, sequence (Q8NFF5 whole entry, looked up): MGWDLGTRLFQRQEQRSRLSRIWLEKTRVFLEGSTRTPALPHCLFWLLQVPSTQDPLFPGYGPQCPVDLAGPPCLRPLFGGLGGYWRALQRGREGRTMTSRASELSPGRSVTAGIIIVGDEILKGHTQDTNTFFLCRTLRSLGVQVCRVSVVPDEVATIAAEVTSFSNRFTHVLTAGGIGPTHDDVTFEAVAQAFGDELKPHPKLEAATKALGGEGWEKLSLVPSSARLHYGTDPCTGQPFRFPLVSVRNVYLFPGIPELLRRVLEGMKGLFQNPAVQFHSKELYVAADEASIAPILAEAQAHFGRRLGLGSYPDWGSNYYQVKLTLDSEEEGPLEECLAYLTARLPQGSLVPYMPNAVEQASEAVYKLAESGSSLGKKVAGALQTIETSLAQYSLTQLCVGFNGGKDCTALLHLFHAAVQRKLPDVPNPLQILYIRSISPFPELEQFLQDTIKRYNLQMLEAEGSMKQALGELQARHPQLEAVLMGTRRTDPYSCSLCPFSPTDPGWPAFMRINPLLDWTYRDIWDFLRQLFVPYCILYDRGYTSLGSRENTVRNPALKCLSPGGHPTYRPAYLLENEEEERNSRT
inactive: [1] 0.006 | [2] 0.032 | [3] 0.011 | [4] 0.017 | [5] 0.022

FADS3 (UniProt Q9Y5Q0)
inactive: [1] 0.021 | [2] 0.018 | [3] -0.227 | [4] -0.06 | [5] -0.115

EAPP (UniProt Q56P03)
UniProt Q56P03, sequence (Q56P03 whole entry, looked up): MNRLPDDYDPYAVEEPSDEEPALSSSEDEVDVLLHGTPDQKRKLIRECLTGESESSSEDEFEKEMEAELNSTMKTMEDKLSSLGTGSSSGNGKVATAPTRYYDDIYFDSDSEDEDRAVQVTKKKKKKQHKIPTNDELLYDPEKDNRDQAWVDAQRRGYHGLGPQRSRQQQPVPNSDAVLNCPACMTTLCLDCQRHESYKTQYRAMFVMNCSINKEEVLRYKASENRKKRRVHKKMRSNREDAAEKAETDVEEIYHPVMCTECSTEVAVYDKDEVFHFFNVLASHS
inactive: [1] 0.008 | [2] 0.048 | [3] 0.137 | [4] 0.029 | [5] -0.079

DUSP22 isoform 2 (UniProt Q9NRW4)
inactive: [1] 0.05 | [2] -0.068 | [3] 0.038 | [4] 0.099 | [5] -0.028

ERBIN isoform 8 (UniProt Q96RT1)
UniProt Q96RT1, sequence (Q96RT1 whole entry, looked up): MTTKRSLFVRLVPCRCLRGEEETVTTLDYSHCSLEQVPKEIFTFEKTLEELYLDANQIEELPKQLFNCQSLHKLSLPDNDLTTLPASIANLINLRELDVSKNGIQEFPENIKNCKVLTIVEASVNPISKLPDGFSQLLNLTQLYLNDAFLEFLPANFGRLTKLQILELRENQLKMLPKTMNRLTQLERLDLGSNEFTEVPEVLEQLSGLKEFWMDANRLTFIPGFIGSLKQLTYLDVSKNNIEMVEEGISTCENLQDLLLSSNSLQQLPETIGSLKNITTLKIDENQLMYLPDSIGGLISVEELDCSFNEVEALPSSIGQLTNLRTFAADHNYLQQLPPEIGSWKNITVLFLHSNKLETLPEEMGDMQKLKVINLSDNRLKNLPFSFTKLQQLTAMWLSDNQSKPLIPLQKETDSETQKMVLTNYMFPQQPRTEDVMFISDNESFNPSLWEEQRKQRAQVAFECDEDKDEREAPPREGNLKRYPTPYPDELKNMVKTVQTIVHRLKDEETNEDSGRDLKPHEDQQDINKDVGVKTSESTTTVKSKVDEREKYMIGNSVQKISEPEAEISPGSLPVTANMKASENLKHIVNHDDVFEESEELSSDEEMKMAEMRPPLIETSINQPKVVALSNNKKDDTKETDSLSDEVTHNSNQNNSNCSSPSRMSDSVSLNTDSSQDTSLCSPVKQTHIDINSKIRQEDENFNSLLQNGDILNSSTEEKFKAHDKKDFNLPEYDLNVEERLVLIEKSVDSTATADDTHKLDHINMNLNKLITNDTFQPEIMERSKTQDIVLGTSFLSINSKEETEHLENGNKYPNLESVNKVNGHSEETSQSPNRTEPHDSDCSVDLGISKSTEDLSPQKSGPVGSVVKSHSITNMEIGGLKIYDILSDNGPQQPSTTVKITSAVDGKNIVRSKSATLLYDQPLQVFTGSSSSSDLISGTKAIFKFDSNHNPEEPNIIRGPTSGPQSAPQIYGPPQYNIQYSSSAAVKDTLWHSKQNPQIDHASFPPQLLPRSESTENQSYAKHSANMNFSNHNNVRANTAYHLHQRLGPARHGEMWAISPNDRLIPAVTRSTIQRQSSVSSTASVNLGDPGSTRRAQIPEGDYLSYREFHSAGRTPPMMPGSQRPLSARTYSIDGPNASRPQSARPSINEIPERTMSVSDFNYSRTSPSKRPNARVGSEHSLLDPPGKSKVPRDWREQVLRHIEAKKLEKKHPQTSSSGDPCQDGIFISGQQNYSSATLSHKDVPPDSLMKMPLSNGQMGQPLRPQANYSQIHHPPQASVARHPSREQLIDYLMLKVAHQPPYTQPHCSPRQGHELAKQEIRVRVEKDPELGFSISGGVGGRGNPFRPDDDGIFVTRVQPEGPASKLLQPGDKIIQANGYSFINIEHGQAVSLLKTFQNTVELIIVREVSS
inactive: [1] -0.012 | [2] 0.02 | [3] -0.04 | [4] 0.037 | [5] -0.048

FAM98A (UniProt Q8NCA5)
inactive: [1] 0.017 | [2] 0.002 | [3] -0.048 | [4] 0.016 | [5] 0.02

GAPVD1 isoform 6 (UniProt Q14C86)
inactive: [1] -0.013 | [2] 0.002 | [3] 0.002 | [4] -0.011 | [5] 0.063

EDARADD (UniProt Q8WWZ3)
inactive: [1] 0.074 | [2] -0.088 | [3] -0.032 | [4] -0.037 | [5] 0.064

DUS2 (UniProt Q9NX74)
inactive: [1] 0.037 | [2] 0.018 | [3] -0.018 | [4] 0.055 | [5] 0.116

EIF1 (UniProt P41567)
UniProt P41567, sequence (P41567 whole entry, looked up): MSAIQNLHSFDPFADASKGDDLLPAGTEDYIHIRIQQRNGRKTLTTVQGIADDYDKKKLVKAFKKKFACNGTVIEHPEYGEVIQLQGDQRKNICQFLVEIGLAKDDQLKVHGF
inactive: [1] 0.146 | [2] -0.034 | [3] -0.031 | [4] -0.035 | [5] -0.114

FIGNL1 (UniProt Q6PIW4)
inactive: [1] -0.033 | [2] 0.01 | [3] 0.028 | [4] 0.051 | [5] 0.085

FAM53B (UniProt Q14153)
UniProt Q14153, sequence (Q14153 whole entry, looked up): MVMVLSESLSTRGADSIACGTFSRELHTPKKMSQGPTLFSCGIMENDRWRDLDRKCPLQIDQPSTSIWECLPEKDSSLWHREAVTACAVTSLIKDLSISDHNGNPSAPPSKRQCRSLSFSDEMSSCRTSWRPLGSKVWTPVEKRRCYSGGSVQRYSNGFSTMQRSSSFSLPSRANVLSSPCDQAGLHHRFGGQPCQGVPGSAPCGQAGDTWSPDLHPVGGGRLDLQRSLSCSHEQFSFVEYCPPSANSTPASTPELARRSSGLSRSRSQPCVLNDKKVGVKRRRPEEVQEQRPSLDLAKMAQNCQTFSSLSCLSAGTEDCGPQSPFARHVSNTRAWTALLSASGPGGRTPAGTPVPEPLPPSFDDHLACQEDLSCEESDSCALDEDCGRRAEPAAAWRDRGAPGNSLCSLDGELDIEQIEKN
inactive: [1] 0.044 | [2] -0.039 | [3] 0.055 | [4] -0.088 | [5] 0.022

EWSR1 (UniProt H7BY36)
inactive: [1] -0.079 | [2] -0.06 | [3] 0.091 | [4] -0.058 | [5] 0.061

FTL (UniProt P02792)
inactive: [1] -0.067 | [2] 0.127 | [3] -0.034 | [4] -0.03 | [5] -0.031

FANCI (UniProt Q9NVI1)
UniProt Q9NVI1, sequence (Q9NVI1 whole entry, looked up): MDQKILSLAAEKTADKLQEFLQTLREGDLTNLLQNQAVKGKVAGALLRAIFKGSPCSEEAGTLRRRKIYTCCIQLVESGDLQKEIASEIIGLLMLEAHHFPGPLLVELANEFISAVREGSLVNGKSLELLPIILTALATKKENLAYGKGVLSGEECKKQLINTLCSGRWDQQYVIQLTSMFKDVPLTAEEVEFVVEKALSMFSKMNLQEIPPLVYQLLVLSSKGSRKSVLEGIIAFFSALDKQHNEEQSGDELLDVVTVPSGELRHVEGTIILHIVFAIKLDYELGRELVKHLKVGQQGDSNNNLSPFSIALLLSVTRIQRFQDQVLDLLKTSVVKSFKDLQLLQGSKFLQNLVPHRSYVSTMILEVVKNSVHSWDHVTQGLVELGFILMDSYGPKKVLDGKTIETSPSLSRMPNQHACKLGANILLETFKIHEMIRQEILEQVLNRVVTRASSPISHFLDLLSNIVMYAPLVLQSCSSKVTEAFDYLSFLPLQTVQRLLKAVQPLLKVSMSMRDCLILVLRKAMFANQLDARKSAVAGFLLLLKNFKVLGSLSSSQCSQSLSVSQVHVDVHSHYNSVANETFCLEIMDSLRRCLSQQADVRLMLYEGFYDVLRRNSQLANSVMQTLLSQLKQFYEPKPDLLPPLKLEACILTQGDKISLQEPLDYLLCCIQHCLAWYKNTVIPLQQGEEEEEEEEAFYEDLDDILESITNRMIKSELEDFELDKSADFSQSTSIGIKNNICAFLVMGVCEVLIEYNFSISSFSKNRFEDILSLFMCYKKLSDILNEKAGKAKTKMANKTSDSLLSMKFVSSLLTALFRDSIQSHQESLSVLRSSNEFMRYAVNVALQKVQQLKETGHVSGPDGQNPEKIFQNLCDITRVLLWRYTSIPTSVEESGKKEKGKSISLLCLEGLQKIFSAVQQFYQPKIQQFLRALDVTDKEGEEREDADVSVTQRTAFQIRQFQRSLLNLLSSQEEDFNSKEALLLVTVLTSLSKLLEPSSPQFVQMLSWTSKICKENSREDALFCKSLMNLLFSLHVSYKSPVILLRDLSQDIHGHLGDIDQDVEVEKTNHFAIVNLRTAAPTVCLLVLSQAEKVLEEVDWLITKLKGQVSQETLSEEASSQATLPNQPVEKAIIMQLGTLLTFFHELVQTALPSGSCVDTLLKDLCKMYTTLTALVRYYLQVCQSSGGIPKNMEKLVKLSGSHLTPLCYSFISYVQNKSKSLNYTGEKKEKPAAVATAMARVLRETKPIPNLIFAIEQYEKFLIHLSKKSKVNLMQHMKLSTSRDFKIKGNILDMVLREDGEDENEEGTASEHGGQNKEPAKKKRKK
inactive: [1] -0.051 | [2] -0.009 | [3] 0.029 | [4] 0.015 | [5] 0.088

EED, A0A5F9ZI63
inactive: [1] 0.022 | [2] -0.01 | [3] 0.027 | [4] -0.007 | [5] -0.011

FYB1 isoform 3 (UniProt O15117)
inactive: [1] 0.011 | [2] 0.039 | [3] 0.095 | [4] 0.008 | [5] 0.051
